# Compound activity (PubChem)
# SMARCA2 activ: increases SMARCA2 function in MMTV reporter cells; MG213 cells, MMTV-luciferase reporter, dexamethasone, overnight; activation, % at 9.1 µM; 1% of 370,000 active; in the data active = activation above about 7.8%
# MsrA inhibitor: inhibitors of bovine MsrA; purified bovine MsrA, absorbance read-out; inhibition, % at 15.5 µM; 0.75% of 360,000 active; AID 651718
# bovine MsrA act: bovine methionine sulfoxide reductase A activation; purified bovine MsrA, absorbance read-out; activation, % at 10.6 µM; 0.3% of 360,000 active; AID 602163; in the data active = activation above about 7.5%
# ABCB6 inh MLPCN: blocks the human ABCB6 transporter. fluorescence ratio to DMSO, % at 10 µM. 0.19% of 360,000 active. Q9NP58. K562-ABCB6 porphyrin accumulation, flow cytometry, 1 h; stronger effect = lower value;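 active = fluorescence ratio to DMSO below 75%, the collection mean minus 3 SD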;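 also: signal is porphyrin accumulated inside mitochondria; lower ratio means ABCB6 inhibition with less porphyrin fluorescence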
# Target sequence (Q9NP58 whole entry, looked up): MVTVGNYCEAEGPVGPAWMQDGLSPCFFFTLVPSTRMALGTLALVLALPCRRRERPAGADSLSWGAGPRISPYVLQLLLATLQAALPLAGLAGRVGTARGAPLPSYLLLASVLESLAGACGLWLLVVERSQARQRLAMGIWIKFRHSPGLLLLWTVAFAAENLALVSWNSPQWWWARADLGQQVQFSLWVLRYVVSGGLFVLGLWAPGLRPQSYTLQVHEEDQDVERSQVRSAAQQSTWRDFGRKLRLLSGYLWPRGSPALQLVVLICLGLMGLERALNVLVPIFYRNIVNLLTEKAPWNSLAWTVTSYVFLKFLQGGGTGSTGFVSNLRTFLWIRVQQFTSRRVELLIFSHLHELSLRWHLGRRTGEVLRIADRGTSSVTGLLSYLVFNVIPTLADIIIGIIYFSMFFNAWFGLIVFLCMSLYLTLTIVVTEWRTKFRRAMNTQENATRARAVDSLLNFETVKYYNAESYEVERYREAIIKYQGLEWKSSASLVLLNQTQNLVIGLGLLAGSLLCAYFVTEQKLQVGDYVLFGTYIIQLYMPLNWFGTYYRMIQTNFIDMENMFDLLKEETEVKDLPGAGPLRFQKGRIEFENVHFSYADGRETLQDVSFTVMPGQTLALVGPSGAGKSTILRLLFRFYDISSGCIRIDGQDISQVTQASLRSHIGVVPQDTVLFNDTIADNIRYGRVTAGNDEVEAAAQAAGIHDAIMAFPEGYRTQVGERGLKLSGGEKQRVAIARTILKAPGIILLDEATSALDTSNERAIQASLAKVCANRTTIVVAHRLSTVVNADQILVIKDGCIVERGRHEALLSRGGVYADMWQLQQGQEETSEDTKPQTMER
# MsrA conf: confirmation of bovine MsrA inhibitors. AID 651822. purified bovine MsrA, absorbance read-out. shares compounds with MsrA inhibitor. 41% of 2,300 active. inhibition, % at 15.5 µM;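 also: coupled to thioredoxin reductase with NADPH and selenocystamine and DMSO as substrate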
# Numbers stand for hits; n = inactive; x = not tested or not shown. Compounds with a hit are over-represented: about 2.1% of the library has one in this group of screens. Rule as the data show it, unless noted: active = inhibition above about 4.5%; inactive = the rest.
SMILES,SMARCA2 activ,MsrA inhibitor,bovine MsrA act,ABCB6 inh MLPCN,MsrA conf
N#C/C(=C/c1ccc(O)c(O)c1)c1nc2ccccc2[nH]1,n,n,n,n,x
O=Cc1cc([N+](=O)[O-])ccc1N1CCOCC1,n,n,n,n,x
CC1=CC(=C(C#N)C#N)C=C(C)N1CCN1CCNCC1,n,6.5,n,n,7.9
O=[N+]([O-])c1ccc(N2CCN(S(=O)(=O)c3ccccc3)CC2)cc1NCc1cccnc1,n,9.1,n,n,n
COCCNC(=O)/C(C#N)=C1\N=C(NC(=O)c2ccco2)c2ccccc21,n,4.8,n,n,n
CC1(C)C2CCC(CN=C(N)CSS(=O)(=O)O)C1C2 (stereo not drawn),n,20.7,n,n,8.8
COc1ccc(C#CCN(Cc2ccc(OC)cc2OC)C(N)=NC(=O)CCc2ccccc2)cc1,n,x,x,x,x
COC(=O)/C=C1\S/C(=N/N=C/c2ccco2)NC1=O,n,4.7,n,n,n
CC(=O)Nc1ccc(/C=N/NC(=O)c2cccc(S(=O)(=O)N3CCOCC3)c2)cc1,n,6.2,n,n,n
Cc1ccc(C)c(NC(=O)/C(C#N)=C/c2ccc[nH]2)c1,n,9.3,n,n,11.1
COC(=O)c1c(C(=O)OC)c(-c2ccc(F)cc2)n2c1CSC2,n,5.6,n,n,n
COc1cccc(/C=N/NC(=S)Nc2cccnc2)c1,n,n,n,n,x
COC(=O)/C=C1/S/C(=N/NC(=O)c2ccccc2C)NC1=O,n,6.7,n,n,n
Nc1ccc(N=Nc2ccccc2)c2ccccc12,n,n,n,n,x
CC(=O)NC1C(=O)N=C(SCC(=O)Nc2c(C)cccc2C)NC1=O (stereo not drawn),n,n,n,n,x
O=S1(=O)CC2c3ccccc3CN2CN1Cc1ccccc1 (stereo not drawn),n,x,x,x,x
Cc1ccc(-c2c(C(=O)O)c(C(=O)O)c3n2CSC3)cc1,n,n,n,n,x
c1ccc(-n2nnnc2-n2nnc3ccccc32)cc1,n,23.0,n,n,21.6
CC(CC(=O)c1ccccc1)=NCCCN=C(C)CC(=O)c1ccccc1,n,5.2,n,n,n
CN(C=O)c1cc([N+](=O)[O-])ccc1OCc1ccccc1,n,n,n,n,x
COc1cc(/C=N/NC(=O)c2ccc(CSc3nncn3C)cc2)cc(OC)c1O,n,5.0,n,n,n
COc1ccccc1NS(=O)(=O)c1cc([N+](=O)[O-])ccc1N/N=C/c1sc(N2CCOCC2)nc1-c1ccccc1,n,11,n,n,7.0
COc1ccc(/C=C/C(=O)Nc2ccccc2C(=O)O)cc1,n,n,n,n,x
Cc1cccc(NC(=O)c2cnc3sccn3c2=O)n1,n,n,n,n,x
COc1cc2c(cc1NC(=O)CSc1nnc(COc3ccccc3)n1Cc1ccco1)oc1ccccc12,n,x,x,x,x
SMILES,SMARCA2 activ,MsrA inhibitor,bovine MsrA act,ABCB6 inh MLPCN,MsrA conf
Cc1cc(N2CCCC2)c(C)cc1C=O,n,5.1,n,n,n
Oc1ccc(C=NN=Cc2ccco2)c(O)c1,n,4.9,n,n,5.4
COC(=O)[C@@]12CCCCC3=C1N(CCC3)C(=O)[C@H]2CC(=O)N1CCN(C(=O)c2ccco2)CC1,n,x,x,x,x
OCCOCCn1c(-c2ccccc2)nc(=S)c2c1CCCC2,n,5.9,n,n,n
Cn1cnnc1SCc1ccc(C(=O)N/N=C/c2cccs2)cc1,n,4.7,n,n,n
CCCN1CCS(=O)(=O)N(Cc2cn(Cc3ccc(OC)cc3)nn2)C(C(=O)OC)C1 (stereo not drawn),n,x,x,x,x
CCOC(=O)c1csc(NC(=O)c2cc(=O)c3ccccc3o2)n1,n,4.7,n,n,n
Cc1nc2c(o1)C(=O)c1ccccc1C2=Nc1ccccc1,n,8.9,n,n,15
CCOC(=O)/C(C#N)=C1/C=CN(Cc2ccccc2)C=N1,n,7.4,n,n,5.7
Cn1c(SCC(=O)Nc2ccc(N3CCOCC3)cc2)nnc1-c1ccccc1,n,n,n,n,x
CCN(CC(=O)Nc1ccc(NC(C)=O)cc1)C(=O)c1cccc(S(=O)(=O)N2CCc3ccccc3C2)c1,n,n,n,n,x
C=CCNc1sc(C(=O)C2CC2)c(N)c1C#N,n,6.4,n,n,4.8
COc1ccc(-c2coc3c(C(=O)Nc4cccc(NS(C)(=O)=O)c4)cccc23)c(C)c1,n,n,n,n,x
COCCn1c(=NC(=O)c2ccc(S(=O)(=O)N3CCc4ccccc4C3)cc2)sc2cc(S(N)(=O)=O)ccc21,n,5.9,n,n,n
CC(=O)Nc1ccc(C(CCCc2ccccc2)C2=CCCCC2)cc1 (stereo not drawn),n,x,x,x,x
COc1ccc(N(CCC#N)C(=O)/C(C#N)=C/c2cccs2)cc1,n,5.5,n,n,n
O=C(OC12CCCN(C1)/C(=C/c1ccncc1)C2)c1ccco1 (stereo not drawn),n,x,x,x,x
N#CC(Cc1ccc(OC(F)F)cc1)c1nc2ccccc2[nH]1 (stereo not drawn),n,n,n,n,x
O=C(Nc1ccc2c(c1)OCO2)NC1CCCCN(Cc2cccc(Cl)c2)C1=O (stereo not drawn),n,x,x,x,x
COc1ccc(Nc2ncnc3ccccc23)cc1,n,n,n,n,x
COCCCN1C(=O)C(=O)/C(=C(/O)c2ccc(OC)cc2C)C1c1cccnc1 (stereo not drawn),n,4.8,n,n,n
Cc1nc(/C=[N+](\[O-])C(C)(C)/C=N/O)n(O)c1C,n,6.7,n,n,4.6
C=Cc1ccc(CC2(C)C(=O)Nc3ccc(-c4cccnc4)cc32)cc1 (stereo not drawn),n,13.1,n,n,6.3
CCN(CC)C(=O)CC[C@@H]1CC[C@]2(CCCN(Cc3nccs3)C2)O1,n,x,x,x,x
CC(=O)c1ccc(Nc2ccc([N+](=O)[O-])c3nonc23)cc1,n,7.0,n,n,n
SMILES,SMARCA2 activ,MsrA inhibitor,bovine MsrA act,ABCB6 inh MLPCN,MsrA conf
Cc1ccc(C(=O)Nc2cnc3ccccn3c2=O)cc1,n,n,n,n,x
Cc1ccc(-c2cc(-c3nnc(SCC(=O)N4CCOCC4)n3N)[nH]n2)cc1,n,x,x,x,x
COc1ccc(C(=O)NCC2CCN(C(=O)C(=O)c3cccs3)CC2)cc1,n,n,x,x,x
Cc1ccccc1OCc1nnc(SCC(=O)NCc2ccccc2)n1C,n,n,n,n,x
CC(C)c1ccc(/C=N/NC(=O)c2cccc(S(=O)(=O)N3CCOCC3)c2)cc1,n,n,n,n,x
CCN(CC)c1ccc(C=Nc2ccc(C)cc2)c(O)c1,n,6.9,n,n,6.3
